For 54 compounds, INHIBITION results are on record in ChEMBL document CHEMBL4513216, “Probing the Open Global Health Chemical Diversity Library for Multistage-Active Starting Points for Next-Generation Antimalarials” (ACS Infect Dis, 2020).

Among all 69,000 compounds or so, about 8,600 (12%) showed an effect of 50% or more. The full list was thinned out, with strong results kept by preference.

For this test, the system named is Plasmodium berghei. Nature of the test: Screen against P. berghei liver stage (PbLuc), transformed with Luciferase, at 10uM. To be noted: tested at 10 uM. In kind it is functional, HepG2.
With `COc1ncc(C(=O)N2CCC3(CC2)C(=O)Nc2ccccc23)cn1`, the INHIBITION is listed as 12%.
Consider `CSc1[nH]nc(NC(=O)c2cccnc2)c1C#N`, for which the INHIBITION is listed as -35.5%.
In the case of `Nc1ccc(C(=O)N2CCC(Oc3cccc(C(F)(F)F)c3)CC2)cn1` it was 29.8%; in that of `Cc1ccc(-c2nc(CN3CCCC3Cn3cc(C)cn3)no2)cc1` (centres undefined), 51.3%; in that of `Cc1nnc(Nc2cccc(C3CCN(CCO)CC3)n2)s1`, 13.6%.
The figure for `Cc1cccc(N2CC[C@@H]3CN(C(=O)c4ccco4)CCO[C@@H]3C2)n1` is 49.5%; for `Cn1cc(CN2C[C@H]3CCN(C(=O)c4cscn4)C[C@H]3C2)cn1` it is 43.9%; for `CN(C)C(=O)N1CCOCC2(CCN(c3ccccn3)C2)C1` (centres undefined) it is -3.1%.
In the case of `Cc1nn(C)c(C)c1CCC(=O)NCc1cccnc1OC1CCCC1` it was 56.6%; in that of `Cc1cc(N2CCCC(O)(CN(C)C)C2)c2cc3c(cc2n1)OCO3` (centres undefined), 11.6%; in that of `Cc1ccccc1C(=O)NCC(=O)NCc1ccccn1`, 46.3%.
On to `CCn1nc(C)c2c1cnn2CC(=O)Nc1ccc(OC)cc1C`, for which the INHIBITION is recorded as 45.4%.
In the case of `O=C(O)c1cccc(CN2CCCC(Cc3ccn[nH]3)C2)c1` (centres undefined) it was -0.05%; in that of `Cn1c(=O)oc2ccc(NC(=O)N3CCc4ccccc4C3)cc21`, -3.43%.
The figure for `Cc1cccc(NC(=O)Nc2c[nH]c(=O)[nH]c2=O)c1C` is -13.6%; for `CCCC(=O)NC1CCN(c2ccccc2S(=O)(=O)CC)CC1` it is 58.5%.
The figure for `Cc1oc(-c2ccsc2)nc1CNCCn1cccn1` is 53.4%.
`CCc1cccc(N2CCC(NC(=O)c3ccncc3)CC2)c1`: the INHIBITION was 23.5%.
As to `CC(=O)NCc1ccc(-c2ccccc2C(=O)O)cn1`, the INHIBITION is on record as -24.5%.
In the case of `CCOc1ccc(CN(CCOC)c2nc(C)nc3oc(C)nc23)cc1` it was 83.2%.
The figure for `CC(=O)N1C[C@@H](c2ccsc2)[C@@H]2CN(Cc3ccccc3)CC[C@@H]21` is 16.9%.
In the case of `Cn1cc(CN2C[C@@H]3COC[C@]3(C(=O)NCc3cccs3)C2)cn1` it was 28.3%; in that of `CCc1nn(C)c(Cl)c1CN1CCN(c2ccc(Cl)nn2)CC1`, 66.6%.
For `CC(=O)N1N=C(COc2ccc(C)cc2)OC1c1ccc(N(C)C)cc1` (centres undefined), the INHIBITION is reported as 11.9%.
The figure for `Cc1nc(Nc2nnc(C)s2)cc(C2CCCN2S(C)(=O)=O)n1` (centres undefined) is 6.32%.
The figure for `Cc1ccc2c(C(=O)N(C)C)cc(-c3cnn(CCO)c3)nc2c1C` is 31.15%.
Turning to `Cc1cnn(CCC(=O)NC2CCc3nc(C)cn3C2)c1` (centres undefined), the INHIBITION is reported as 5.9%.
In the case of `COCCC1(CO)CCCN(C(=O)c2cccnc2O)C1` (centres undefined) it was 56.3%; in that of `CCCNc1ncc(CN2CCOC(Cc3cccc(F)c3)C2)cn1` (centres undefined), -45%; in that of `CC(C)c1ncncc1C(=O)NCCN1CCCC1`, 29%.
The figure for `OC1CCN(c2ccc(CNc3nc4ccccc4s3)cc2F)CC1` is 59.4%.
The figure for `Cc1nc(Nc2cnccn2)cc(C2CN(C(C)C)C2)n1` is -21.4%; for `Cc1cccc(NC2CCN(C(=O)Nc3cn[nH]c3)CC2)n1` it is 28.8%; for `Cn1cc(-c2nnn3c2COC(CNCC2CCOCC2)C3)cn1` (centres undefined) it is 5.67%.
For the compound `CNc1cc(C)nc(C2COCCN2CCc2ccc(F)cc2)n1` (centres undefined), the INHIBITION worked out at 19.6%.
`Cc1ccc(NC2CCN(C(=O)Cc3ccc(C)s3)CC2)nn1`: the INHIBITION was 27.8%.
The figure for `CN(C)C(=O)N1CCC2(CC1)NC(=O)c1ccccc12` is -13.9%; for `Cc1csc(C(C)(C)NCc2ncc(-c3ccc(F)cc3)o2)n1` it is -46.4%.
The figure for `COc1cc(C(=O)N2CCO[C@H]3[C@H](OCC4CC4)CC[C@@H]32)ccc1F` is 30.5%; for `Cc1nc(CCCNC(=O)Nc2cc(F)cc(F)c2)n[nH]1` it is 55.5%.
In the case of `Cc1[nH]ccc1C(=O)N[C@H]1CN(CCO)C[C@@H]1C1CC1`, the INHIBITION was 9.89%.
As to `CC(C)CO[C@@H]1CC[C@H]2[C@H]1OCCN2S(=O)(=O)C1CC1`, the INHIBITION is 28.3%.
`Cc1ccccc1CNC(=O)N1C[C@@H]2C[C@H](C(=O)N(C)C)[C@H](C1)O2`: the INHIBITION is 5.63%.
In the case of `CC1CCN(CCCNS(=O)(=O)c2cc(F)cc(F)c2)CC1` it was 51.4%.
The figure for `O=C(Cc1ccc2c(c1)CCO2)N1CCCC1Cn1cccn1` (centres undefined) is 31.6%.
In the case of `CCc1ccccc1CNC(=O)CNC(=O)C(C)(C)C` it was -11.5%; in that of `COCCCC1(CO)CCCN(CCOC)C1` (centres undefined), -6.88%.
As for `CCCn1nccc1NC(=O)CN1CCCC1c1c(C)nn(C)c1C` (centres undefined), the INHIBITION worked out at 34.1%.
The figure for `Cc1ccc(CN2CC(O)CN(C(=O)OCC(C)C)CC2=O)cc1` (centres undefined) is 18.4%; for `c1ccc(Cc2noc(-c3ccc(NCC4CCCOC4)nc3)n2)cc1` (centres undefined) it is 18.8%.
In the case of `Fc1ccc(CNCC2OCCc3cn(CC4CC4)nc32)cc1` (centres undefined) it was 46.6%; in that of `COc1cc2[nH]c(C(=O)O)cc2c(OC)c1C`, -13.1%.
In the case of `CCN(CC)C1CCN(C(=O)NCc2c(C)noc2C)CC1` it was 50.1%.
Take `Cc1nn(C)c(N(C)C)c1CNC(C)COc1ccccc1F` (centres undefined): the INHIBITION is recorded as 23.4%.
